Experiment [1] in a line: Stat Signaling Pathway (AID 446; active = well fitted curve in either direction with a large enough effect, not every such curve was filed as active;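 note: ME-180 cervical cancer cells given 40 pM IL-6 alongside compound; SIE-controlled beta-lactamase reporter measured as 460/530 nm FRET emission ratio; % is set by controls: 0 for no effect and ±100 for the full control effect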). The settings on record: ME-180 SIE beta-lactamase reporter, IL-6 stimulated, 5 h; at 17.2 µM (top of the series) unless noted. Summed up: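 Normalization used AC90 stimulation (300 pM IL-6) and AC90 inhibition (125 nM pan-JAK inhibitor at 40 pM IL-6). The underlying signal is SIE-driven beta-lactamase in ME-180 cells after 5 h IL-6 exposure with compound.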

For experiment [2], the target named is Glucocorticoid receptor (Homo sapiens) (UniProt P04150). As to the kind of experiment: GR-GFP Redistribution (AID 450). Note: potency is the fitted concentration of half-maximal effect.
Experiment [3] in a line: qHTS Assay for Identification of Small Molecule Agonists for Hypoxia Response Element Signaling Pathway (AID 914; active = well fitted activation curve with a large enough effect in the signal ratio, with a control signal flat, not every such curve was filed as active; the % refers to the signal ratio; note: potency is the fitted concentration of half-maximal effect). The settings on record: ME-180 (cervical carcinoma) HRE-bla reporter, beta-lactamase ratio, CoCl2, 17 h; activation: hits give high values. The method in brief: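 Positive modulation of EC50 CoCl2-induced hypoxia response element signaling is measured in ME-180 cells with a beta-lactamase reporter. Compounds are titrated, incubation runs 17 hours, and %Activity derives from the blue/green ratio.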
For orientation: qHTS replaces the single test concentration by a dilution series.

Unmarked numbers belong to inactive results. Inconclusive results are not listed. Active and inactive are the calls of the source.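 Rule for the calls, unless noted: active = compounds whose dose series gives a full or clear partial fitted curve of increased nuclear translocation; inconclusive = weak partial curve or effect only at the top dose; inactive = no dose-dependent translocation response.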

Sequence of Glucocorticoid receptor (Homo sapiens) (P04150 whole entry, looked up): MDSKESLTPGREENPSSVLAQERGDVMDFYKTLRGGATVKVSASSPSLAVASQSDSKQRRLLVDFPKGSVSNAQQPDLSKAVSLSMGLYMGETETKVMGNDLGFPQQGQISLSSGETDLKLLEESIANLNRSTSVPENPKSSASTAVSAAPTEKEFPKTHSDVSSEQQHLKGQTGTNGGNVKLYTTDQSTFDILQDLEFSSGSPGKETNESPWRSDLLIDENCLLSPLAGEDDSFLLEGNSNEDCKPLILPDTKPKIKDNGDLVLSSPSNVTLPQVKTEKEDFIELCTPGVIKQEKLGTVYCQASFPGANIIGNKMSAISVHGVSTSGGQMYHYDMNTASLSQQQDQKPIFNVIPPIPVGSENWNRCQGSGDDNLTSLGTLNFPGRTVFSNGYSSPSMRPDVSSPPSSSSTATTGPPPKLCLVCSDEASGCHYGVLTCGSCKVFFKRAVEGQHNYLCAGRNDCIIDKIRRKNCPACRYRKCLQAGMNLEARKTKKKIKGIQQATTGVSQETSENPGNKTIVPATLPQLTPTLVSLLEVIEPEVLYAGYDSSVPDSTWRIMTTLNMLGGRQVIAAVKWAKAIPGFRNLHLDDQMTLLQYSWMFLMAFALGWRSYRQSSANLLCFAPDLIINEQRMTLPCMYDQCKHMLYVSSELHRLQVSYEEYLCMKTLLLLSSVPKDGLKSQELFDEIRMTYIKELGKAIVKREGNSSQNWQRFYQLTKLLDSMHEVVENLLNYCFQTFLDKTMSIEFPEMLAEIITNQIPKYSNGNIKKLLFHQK

For `Cn1c(NCC(O)c2ccccc2)nc2c1c(=O)n(Cc1ccc(Cl)cc1)c(=O)n2C` (stereo not given), the activity, negative = inhibition in experiment [1] was -24.9%. Also, the Potency in experiment [2] was greater than 20.6 µM.

Regarding `CCN1CCc2c(C#N)c(N3CCCCC3)nc(NCc3ccccc3)c2C1`, in experiment [1], the activity, negative = inhibition is 5.55%. Besides, the Potency in experiment [2] was greater than 20.6 µM.

In the case of `COC(=O)CC1=C(C(=O)OC)C(c2ccncc2)C(C#N)=C(N)O1` (stereo not given), the activity, negative = inhibition in experiment [1] was 0.288%. Moreover, the Potency in experiment [2] is greater than 20.6 µM.

As for `CN1Cc2c(N3CCOCC3)nc(SCc3ccccc3)c(C#N)c2CC1(C)C`, the activity, negative = inhibition in experiment [1] is -1.83%. The Potency in experiment [2] was greater than 20.6 µM.

On to `CCOC(=O)C1CCN(c2nc3ccccc3nc2C(C#N)C(=O)NCCc2ccccc2)CC1` (stereo not given), for which the activity, negative = inhibition in experiment [1] is -24.6%. Further, the Potency in experiment [2] is greater than 20.6 µM.

In the case of `N#C/C(=N\O)c1nc(-c2ccccc2)cs1`, the activity, negative = inhibition in experiment [1] is 9.7%. The Potency in experiment [2] is greater than 20.6 µM.

As to `COc1cc(C(=O)OCCN2CCCCC2)ccc1O`, the activity, negative = inhibition in experiment [1] was 4.68%. Also, in experiment [2], the Potency is greater than 20.6 µM.

On to `Nc1c2c(nc3ccccc13)N(c1ccccc1)CC2`, for which the activity, negative = inhibition in experiment [1] is 9.15%. Moreover, in experiment [2], the Potency is greater than 20.6 µM.

For `CCN(CC)c1ccc2c(C)c(-c3ccc(N)cc3)c(=O)oc2c1`, in experiment [1], the activity, negative = inhibition was 14.8%. The Potency in experiment [2] was greater than 20.6 µM.

With `COC(=O)c1ccccc1NC=C1C(=O)OC2(CCCCC2)OC1=O`, the activity, negative = inhibition in experiment [1] is 2.6%. Also, in experiment [2], the Potency is greater than 20.6 µM.

Turning to `COc1ccc(CNc2oc(COc3ccc(Cl)cc3)nc2C#N)cc1`, the activity, negative = inhibition in experiment [1] is -26.7%. For the same compound, the Potency in experiment [2] is greater than 20.6 µM.

As for `CCOc1ccc(/C(O)=C2/C(=O)C(=O)N(c3cc(C)on3)C2c2ccc(C(=O)OC)cc2)cc1` (stereo not given), the activity, negative = inhibition in experiment [1] is -18.4%. Besides, in experiment [2], the Potency was greater than 20.6 µM.

Regarding `CCN(CC)c1ccc(-c2nn3c(-c4cccnc4)nnc3s2)cc1`, the activity, negative = inhibition in experiment [1] was -29.8%. For the same compound, the Potency in experiment [2] is greater than 20.6 µM.

On to `COC(=O)c1ccc(Cn2cnc3c(sc4nc(N5CCOCC5)c5c(c43)CCCC5)c2=O)o1`, for which the activity, negative = inhibition in experiment [1] is -11.4%. The Potency in experiment [2] is greater than 20.6 µM.

For the compound `N#CC1=C(SCC(=O)c2ccccc2)NC2=C(C(=O)CCC2)C1c1ccco1` (stereo not given), in experiment [1], the activity, negative = inhibition was -23.9%. In addition, the Potency in experiment [2] is greater than 20.6 µM; in experiment [3], 10 µM (active).

Regarding `N#Cc1nc(COc2ccc(Br)cc2)oc1N1CCCC1`, in experiment [1], the activity, negative = inhibition is 3.52%. Further, the Potency in experiment [2] was greater than 20.6 µM.

Regarding `N#CC1=C(SCc2ccccc2)NC2=C(C(=O)CCC2)C1c1ccc2c(c1)OCO2` (stereo not given), in experiment [1], the activity, negative = inhibition was -5.66%. In addition, the Potency in experiment [2] is greater than 20.6 µM.

On to `Cc1cc(C)n(S(=O)(=O)/C=C/c2ccccc2)n1`, for which the activity, negative = inhibition in experiment [1] was -7.25%. In addition, the Potency in experiment [2] is greater than 20.6 µM.

As to `COc1cccc(-c2nnc3sc(C4CCCCC4)nn23)c1`, the activity, negative = inhibition in experiment [1] is -91.1% (active). For the same compound, the Potency in experiment [2] was greater than 20.6 µM.

In the case of `O=C(NCc1ccccn1)c1coc(=O)c(Br)c1`, the Potency in experiment [2] was greater than 20.6 µM.

As to `CCN(CC)CCOC(=O)c1c(C)n(C)c2ccc(OC)cc12`, the activity, negative = inhibition in experiment [1] is 11.9%. Besides, the Potency in experiment [2] is greater than 20.6 µM.

Regarding `Cc1cc(N2C(=O)C(=O)/C(=C(/O)c3ccc(F)cc3)C2c2ccc(F)cc2)no1` (stereo not given), the activity, negative = inhibition in experiment [1] was -24.4%. Further, the Potency in experiment [2] was greater than 20.6 µM.

For the compound `Clc1ccccc1CN(Cc1ccccc1)c1ncnc2nc[nH]c12`, the activity, negative = inhibition in experiment [1] is -10.3%. The Potency in experiment [2] was greater than 20.6 µM.

For the compound `CCOC(=O)c1[nH]c2cc3c(cc2c1NC(=O)CN1CCCCC1C)OCO3` (stereo not given), in experiment [1], the activity, negative = inhibition is -10.3%. Moreover, in experiment [2], the Potency was greater than 20.6 µM.

With `Fc1ccccc1-c1nc(N2CCCCC2)c2ccccc2n1`, the activity, negative = inhibition in experiment [1] was -21.5%. Besides, the Potency in experiment [2] is greater than 20.6 µM.

Take `CCC(=O)Oc1ccc(/C(CC)=C(\CC)c2ccc(OC(=O)CC)cc2)cc1`: the activity, negative = inhibition in experiment [1] is -21.2%. Moreover, the Potency in experiment [2] is greater than 20.6 µM.

Consider `CSc1nc2[nH]c3c(c2c2ncnn12)CCCC3`, for which the activity, negative = inhibition in experiment [1] was -26.5%. The Potency in experiment [2] is greater than 20.6 µM.

Consider `Cc1cccc(C)c1OCC(=O)Nc1cccc(-c2nnc(-c3ccccc3)o2)c1`, for which the activity, negative = inhibition in experiment [1] is -9.86%. Moreover, the Potency in experiment [2] is greater than 20.6 µM.

As for `COc1cccc(-c2nc(N3CCCCC3C)c3ccccc3n2)c1O` (stereo not given), the activity, negative = inhibition in experiment [1] was -21.7%. For the same compound, the Potency in experiment [2] is greater than 20.6 µM.

Take `O=C(O)CCc1cc(I)c(Oc2ccc(O)c(I)c2)c(I)c1`: the activity, negative = inhibition in experiment [1] was -5.45%. In experiment [2], the Potency is greater than 20.6 µM.

In the case of `CC(C)OC(=O)c1c2nc3ccccc3nc2n2c1[nH]c(=O)c1ccccc12`, in experiment [1], the activity, negative = inhibition was -17%. In addition, the Potency in experiment [2] is greater than 20.6 µM.

Consider `CCOC(=O)N1CCN(c2ncnc3c2[nH]c2ccc(OC)cc23)CC1`, for which the activity, negative = inhibition in experiment [1] was -22.9%. Besides, the Potency in experiment [2] is greater than 20.6 µM.

`COc1ccc(OC)c(NC(=O)CSC2=C(C#N)C(c3ccco3)C3=C(CCCC3=O)N2)c1` (stereo not given): in experiment [1], the activity, negative = inhibition is -3.42%. For the same compound, in experiment [2], the Potency is greater than 20.6 µM.

On to `N=c1c2c(-c3ccccc3)c(-c3ccccc3)n(Cc3ccccc3)c2ncn1CCCn1ccnc1`, for which the activity, negative = inhibition in experiment [1] is 9.95%. The Potency in experiment [2] was greater than 20.6 µM.

Turning to `CCCCc1ccc(NC(=O)CSC2=C(C#N)C(c3ccco3)C3=C(CCCC3=O)N2)cc1` (stereo not given), the activity, negative = inhibition in experiment [1] was -23.6%. In experiment [2], the Potency was greater than 20.6 µM.
